PubChem BioAssay AID2507 (National Center for Advancing Translational Sciences (NCATS), 2010)
Inconclusive results are not listed. Values without a mark were called inactive. Calls of active or inactive are those of the source. Calls follow the shape of the dose curve; as a rule, active = well fitted inhibition curve with a large enough effect; inconclusive = small, poorly fitted or top-dose-only effect, or effect the other way; inactive = flat fitted curve, though single readings scatter.

Test: Secondary Assay for General miRNAs Modulators and/or Inhibitors/Activators of miR-21: miR-30 Firefly Luciferase Assay
Settings: HeLa miR-30 FLuc reporter, luminescence, 48 h; series mostly up to 38.3 µM; activity change, negative = inhibition: at the top concentration
Source text: MLSCN Grant: 1 R21 NS059478-01 Assay Provider: Qihong Huang, The Wistar Institute NCGC Assay Overview: MicroRNAs (miRNAs) are endogenously encoded small (~20-25 nucleotides), nonprotein-coding RNAs that are involved in post-transcriptional repression of target messenger RNAs (mRNAs) (Le and Hannon, 2004). Estimated to be involved in the regulation of 30% of all protein-coding mRNAs (Filipowicz et al., 2008), miRNAs play a significant role in many biological processes including cellular differentiation and tissue development (Ghildiyal and Zamore, 2009). […] Compounds active in the miR-21 FLuc assay were clustered using Leadscope and active chemical series were prioritized based on chemical properties, potential for medicinal chemistry optimization, and SAR. Within each chemical series, representative compounds were re-acquired to test for activity in a secondary assay based on the quality of their CRC, efficacy, and potency. The secondary assay to determine if compounds active in the miR-21 FLuc assay were potentially specific for miR-21 and were not general modulators of the miRNA pathway was another cell-based FLuc reporter gene assay, this time targeting miR-30. Compounds found active in both the miR-21 FLuc and miR-30 FLuc assays are not considered miR-21 specific compounds, and may be general miRNA modulators.
NCGC Assay Protocol Summary: Reagents: HeLa cells stably expressing firefly luciferase (FLuc) under the control of a CMV promoter (upstream) and a miR-30 binding sequence directly downstream of the gene. These cells also stably express miR-30. Control compounds used were compound C3 (provided by collaborator), N6-phenyladenosine (MP Biomedicals, 0215379625), and DMSO. Assay Summary: 6uL of HeLa miR-30-FLuc cells in assay buffer (DMEM, Invitrogen #21063-029; 10% FBS, HyClone #SH30071.03) were dispensed at 1000cells/well (1.7 x 10^5 cells/mL) into Greiner solid-white TC-treated 1536-well plates using a Multidrop Combi (Thermo Fisher Scientific). Plates were incubated for one hour at 37 degree Celsius, 95% humidity, 5% CO2. These assay plates were then treated with 23nL of compound or DMSO using a Kalypsys pin tool, which allows for delivery of a 24-point titration of each compound to the assay plate, with a final compound concentration ranging from approximately 40uM to 5pM. Assay plates were then incubated for 48 hours. After incubation, plates were allowed to come to RT for one hour prior to delivery of 3uL of 3X luciferase detection reagent. After a 15 minute incubation to allow for cell lysis, luciferase activity was measured using a ViewLux CCD imager (PerkinElmer), with an average exposure time of 2-12 seconds. Keywords: NIH Roadmap, MLPCN, MLSMR, qHTS, miR-21, miR-30, microRNA, firefly luciferase, FLuc.

| SMILES | Potency | activity change, negative = inhibition [%] |
| --- | --- | --- |
| Cc1cccc(-n2nnc(-c3nc(-c4cccs4)no3)c2N)c1C | 0.159 µM (active) | – |
| O=C(COc1ccccc1F)Nc1ccc(-c2nc3ccccc3s2)cc1 | 3.18 µM (active) | – |
| COc1ccc(-n2nnc(-c3nc(-c4cccs4)no3)c2N)cc1OC | – | -14.2 |
| COc1ccc(NC(=O)CSc2nnc(-c3cccs3)o2)cc1 | 3.56 µM (active) | – |
| COc1ccc(NCc2cccn2-c2nnc(N3CCC(C)CC3)s2)c(OC)c1 | 1.79 µM (active) | – |
| Cc1cccc(-n2nnc(-c3nc(-c4cccs4)no3)c2N)c1 | 0.798 µM (active) | – |
| CCc1cccc(-n2nnc(-c3nsc(NC(=O)c4cccs4)n3)c2C)c1 | 7.11 µM (active) | – |
| O=C(CSc1nnc(-c2ccc(Cl)cc2)o1)Nc1ccc(F)cc1 | 3.18 µM (active) | – |
| Cc1c(-c2nnc(SCC(=O)Nc3ccccc3F)o2)nnn1-c1ccc(F)cc1 | 4 µM (active) | – |
| COCC(=O)Nc1c(C(=O)Nc2ccc3c(c2)OCCO3)oc2ccccc12 | 0.634 µM (active) | – |
| Cc1ccc(-n2nnc(-c3nc(-c4cccs4)no3)c2N)cc1C | 2.52 µM (active) | – |
| CCc1nonc1NC(=O)c1oc2ccc(C)cc2c1C | 4.49 µM (active) | – |
| Cc1ccccc1OCCn1cnc2c(N)ncnc21 | – | -28.9 |
| COc1ccc(NC(=O)CSc2nc(SC)ns2)c(OC)c1 | 5.04 µM (active) | – |
| Cc1cc(C)n2c(SCc3ccccc3Cl)nnc2n1 | 14.2 µM (active) | – |
| Cc1c(-c2nsc(NC(=O)c3cccs3)n2)nnn1-c1ccc(F)cc1 | 0.895 µM (active) | – |
| CN(C)c1ccc(CNc2nc(-c3ccco3)nn2S(C)(=O)=O)cc1 | 2.83 µM (active) | – |
| COc1ccc(OCC(=O)Nc2cc(-c3nc4ccccc4s3)ccc2C)cc1 | 4.49 µM (active) | – |
| CC(C)C(=O)Nc1nc2c(s1)CC(C(C)(C)C)CC2 (stereo not given) | 0.895 µM (active) | – |
| CS(=O)(=O)n1nc(-c2ccc(Cl)cc2)nc1SCc1ccccc1 | 10 µM (active) | – |

| SMILES | Potency | activity change, negative = inhibition [%] |
| --- | --- | --- |
| Cc1cccc(OCc2nnc(SCC(=O)Nc3ccc(N4CCOCC4)cc3)o2)c1 | – | 10.4 |
| N#Cc1cc2cc3c(cc2nc1SCC(=O)N1CCOCC1)OCO3 | 0.798 µM (active) | – |
| CCc1nonc1NC(=O)c1oc2ccccc2c1C | 12.6 µM (active) | – |
| CCc1ccc2oc(C(=O)Nc3nonc3CC)c(C)c2c1 | 3.56 µM (active) | – |
| Cc1ccc2c(C)c(C(=O)N(C)C(C)c3ccncn3)oc2c1C (stereo not given) | 22.5 µM (active) | – |
| COc1ccc(-c2csc(NC(=O)COC(=O)c3ccc(Br)o3)n2)cc1 | 2.25 µM (active) | – |
| COc1nc(Nc2cccc(C(F)(F)F)c2)nc(OC)n1 | 22.5 µM (active) | – |
| O=C(CSc1nnc(-c2ccc(O)cc2)o1)Nc1ccccc1Br | 1.13 µM (active) | – |
| COc1ccc(OCC(=O)Nc2ccc(-c3nc4cc(C)c(C)cc4o3)cc2)cc1 | 0.798 µM (active) | – |
| COc1cc(-c2nc3cnccn3c2Nc2ccc(C(C)C)cc2)ccc1O | 2.25 µM (active) | – |
| CCC(Oc1ccccc1F)C(=O)N1CCC(c2nc3ccccc3s2)CC1 (stereo not given) | – | 18.4 |
| Nc1c(-c2nc(-c3ccccc3Cl)no2)nnn1-c1ccccc1F | 0.4 µM (active) | – |
| Nc1c(C(=O)Nc2ccccc2Br)sc2nc(-c3cccs3)ccc12 | – | 9.39 |
| Nc1c(-c2nc(-c3ccncc3)no2)nnn1CC(=O)Nc1ccccc1 | – | -3.22 |
| Cc1ccc(CNc2nc(-c3ccco3)nn2S(C)(=O)=O)cc1 | 2.83 µM (active) | – |
| Cc1ccc(SCC(=O)Nc2ccc3oc(-c4ccc(F)cc4)nc3c2)cc1 | 11.3 µM (active) | – |
| COc1ccc(CNc2n[nH]c(-c3ccco3)n2)cc1OC | – | -23.9 |
| CSc1nsc(SCC(=O)Nc2ccc(F)cc2F)n1 | 12.6 µM (active) | – |
| Cc1ccc(Nc2ncnc(N)n2)cc1C | 10 µM (active) | – |
| NC(=O)c1ccccc1NC(=O)c1ccc(-c2ccc(Br)cc2)o1 | 1.13 µM (active) | – |
